According to PubChem BioAssay:
Unmarked numbers belong to inactive results. The rule behind the calls is not given here.

Assay: compounds altering circadian rhythm period length – cell-based, LOPAC library, luminescence reporter (AID 2774);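 note: values are relative to mean of DMSO wells on each plate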
Settings: circadian reporter cells, at 7 µM, actives lie on both sides
Compound `COc1ccccc1NC(=O)Nc1nc(-c2cccnc2)nc2ccccc12` has a period change of -0.005 h.
`Cc1ccccc1N1CCN(S(=O)(=O)C[C@]23CCC(CC2NC(=O)[C@@H](N)CCS(C)(=O)=O)C3(C)C)CC1` (some centres undefined) showed a period change of -0.06 h.
`O=C(O)CCC(NC(=O)c1ccccc1C(=O)O)C(=O)O` (centres undefined) gave a period change of -0.08 h.
`COC(=O)c1c(-c2cc(OC)c(OC)c(OC)c2)c2ccc(OCc3ccccn3)cc2c(=O)n1-c1ccc(N)cc1` showed a period change of 0.015 h.
Work on `COc1cc2nc(N3CC=[N+](C(=O)c4ccco4)CC3)nc(N)c2cc1OC` yielded a period change of 0.01 h.
In the case of `CCCNC[C@H](O)COc1ccccc1C(=O)CCc1ccccc1`, the period change is reported as 0.08 h.
For `CC(C)C[C@H](N)CSSC[C@@H](N)CC(C)C`, the period change was -0.095 h.
With `CCCCN1CCC(COC(=O)c2cc(Cl)c(N)c3c2OCCO3)CC1` the period change was -0.095 h.
`COc1cc(C(O)CO)ccc1O` (centres undefined) (tested in a mixture with another compound) showed a period change of 0.16 h.
Work on `OC[C@H]1O[C@@H](n2cnc3c(Nc4ccccc4)ncnc32)C(O)[C@H]1O` (some centres undefined) yielded a period change of -0.12 h.
`CC(N)=NCCC[C@H](N)C(=O)O` gave a period change of 0.025 h.
Work on `CCCCCCCCCCCCC/C=C/C(O)C(N)CO` (centres undefined) yielded a period change of 0.015 h.
With `O=C(O)CCCCCC[C@H]1C(=O)NC(=O)N1CC[C@@H](O)C1CCCCC1` the period change was 0.18 h.
With `CCCCC#Cc1nc(N)c2ncn([C@@H]3O[C@H](C(=O)NCC)[C@@H](O)[C@H]3O)c2n1` the period change was -0.015 h.
Compound `C[N+](C)(C)CCC(=O)c1cccc2ccccc12` has a period change of -0.475 h.
`Cc1ccc(C(=O)O[C@H](C(=O)O)[C@H](OC(=O)c2ccc(C)cc2)C(=O)O)cc1` (tested in a mixture with another compound) showed a period change of -0.105 h.
Work on `CCNC(=O)C1OC(n2cnc3c(NCc4ccccc4)ncnc32)C(O)C1O` (centres undefined) yielded a period change of 0.1 h.
In the case of `CNCC[C@@H](Oc1ccc(C(F)(F)F)cc1)c1ccccc1`, the period change is reported as 0.13 h.
Compound `Cc1ccccc1CNc1ncnc2c1ncn2C1OC(CO)C(O)C1O` (centres undefined) has a period change of -0.235 h.
With `CC(C)[C@@H](CO)Nc1nc(Nc2cccc(Cl)c2)c2ncn(C(C)C)c2n1` the period change was -0.115 h.
In the case of `COc1ccccc1N1CCN(CCCCNS(=O)(=O)c2cccc3c(N(C)C)cccc23)CC1`, the period change is reported as 0.125 h.
With `CN1CCc2c(cc(O)c(O)c2Cl)C(c2cccc(Cl)c2)C1` (centres undefined) the period change was 0.165 h.
With `N=C1Sc2ccccc2C2=NCCCN12` the period change was -0.035 h.
In the case of `NC(=NCCC[C@H](N)C(=O)O)NO`, the period change is reported as -0.09 h.
Compound `CCn1cc(C(=O)O)c(=O)c2ccc(Cc3ccccc3)nc21` has a period change of -0.035 h.
Compound `Cc1c(C)c2c(c(C)c1O)CCC(C)(CN1CCN(c3cc(N4CCCC4)nc(N4CCCC4)n3)CC1)O2` (centres undefined) has a period change of 0.14 h.
Compound `N#CC(Cc1ccc(O)c(O)c1)C(=O)N1CCc2ccccc21` (centres undefined) has a period change of 0.025 h.
In the case of `Cc1ccc(OCC(O)C(C)NC(C)C)c2c1CCC2` (centres undefined), the period change is reported as 0.02 h.
With `CN1C2CCC1CC(NC(=O)c1nn(C)c3ccccc13)C2` (centres undefined) the period change was 0.265 h.
In the case of `NC(N)=NCCSSCCN=C(N)N`, the period change is reported as 0.065 h.
Compound `CCCC(=O)NCCc1c2n(c3ccc(OC)cc13)Cc1ccccc1-2` has a period change of 0.125 h.
With `CC1(NCC(O)COc2cccc3[nH]ccc23)CCC(C(C)(C)NC(=O)CBr)CC1` (centres undefined) the period change was -0.095 h.
In the case of `C[N+](C)(CCCCCC[N+](C)(C)CCCN1C(=O)c2cccc3cccc(c23)C1=O)CCCN1C(=O)c2cccc3cccc(c23)C1=O`, the period change is reported as -0.055 h.
Work on `CCCCCCCCCCCCCCCCOCC(COCC(F)(F)F)OP(=O)(O)OCO` (centres undefined) yielded a period change of 0.01 h.
In the case of `CCCCCCCCCCCCCCCC(=O)NCC(COP(=O)([O-])OCC[N+](C)(C)C)OCC` (centres undefined), the period change is reported as -0.285 h.
`CCN1CCC[C@H]1CNC(=O)c1c(OC)ccc(I)c1O` showed a period change of 0.025 h.
With `CNC(=O)[C@H]1O[C@@H](n2cnc3c(N)ncnc32)C(O)[C@H]1O` (some centres undefined) the period change was 0.045 h.
`CCCCCCCCCCCCCCCCCC(=O)NCC(COP(=O)([O-])OCC[N+](C)(C)C)OCC` (centres undefined) showed a period change of 0.195 h.
In the case of `Cc1cc(N)c2ccccc2[n+]1CCCCCCCCCCCCCC[n+]1c(C)cc(N)c2ccccc21`, the period change is reported as 0.11 h.
